Bioassay records (PubChem)
The list is not random: actives were taken first. Their share in the collection is about 19%.
DT40 TDP1 no CPT = qHTS for Inhibitors of human tyrosyl-DNA phosphodiesterase 1 (TDP1): qHTS in cells in absence of CPT; DT40 Tdp1-/- hTDP1 cells, no CPT, ATP luminescence, 48 h; Potency, µM (series often up to 46.2 µM), for inactives: top-dose activity change, negative = growth inhibition, hits mostly inhibitors; actives 15% (n = 420,000); AID 686978, 2013; note: potency is the fitted concentration of half-maximal effect; nearly all actives have a fitted effect of over 55% in size
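A cellular qHTS used chicken DT40 cells lacking endogenous Tdp1 but carrying stably transfected human TDP1. Compounds were applied without camptothecin, and cell growth kinetics were judged by ATP-dependent luminescence after ≥48 hr.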
HT1080 IDH1KD tx = kills HT-1080 cells with IDH1 knockdown; Potency, µM (titrated, usually from 46.1 µM), for the others: at the top dose activity, negative = toxicity, usual class: cytotoxic; HT-1080 IDH1 knockdown viability, ATP luminescence, 48 h; actives 2% (n = 360,000); AID 686971;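 note: potency is the fitted concentration of half-maximal effect; 0% = DMSO wells and -100% = cell-free medium wells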
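% activity derives from luminescence (CellTiter-Glo), normalised to DMSO and no-cell wells. HT-1080-IDH1KD cells, 750/well, had 48 h compound exposure at 37 °C.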
HT1080NT lethal = kills 2HG-producing HT-1080-NT fibrosarcoma cells | actives 1.6% (n = 360,000) | AID 686970 | HT-1080-NT fibrosarcoma viability, CellTiter-Glo ATP luminescence, 48 h | Potency, µM (doses to about 46.1 µM), for inactives: top-dose activity, negative = less viability, usual class: cytotoxic;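 note: NT is the 2HG producing partner of a matched IDH1 knockdown line; potency is the fitted concentration of half-maximal effect; 0% = DMSO-treated cells and -100% = media-only wells without cells; nearly all actives have a fitted effect of over 55% in size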
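HT-1080-NT fibrosarcoma cells (2HG-overproducing), 750 cells/well in RPMI with 5% FBS, dosed after 2 h and incubated 48 h at 37C. CellTiter-Glo luminescence normalized to DMSO and no-cell wells; concentration-response curves fitted and classed.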
IL-1B inflam inh = blocks inflammasome-driven IL-1 beta release; THP-1 LPS/ATP IL-1B secretion, AlphaLISA, 16 h; stronger effect = lower value; activity change, % at 57.5 µM; actives 4.7% (n = 360,000); in the data active = activity change below about -50%; inconclusive = mostly about -30% to -49%
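THP-1 cells pretreated 1 hr with compounds (up to 57.5 uM final), then stimulated with LPS (250 ng/mL final) plus ATP (1.25 mM final); secreted IL-1B measured by AlphaLISA after 16 hr, decreased signal indicating inhibition.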
DT40 TDP1 CPT = DT40-hTDP1 cell growth loss with CPT | actives 12% (n = 420,000) | Potency, µM (top dose mostly 46.2 µM), for inactives: at the highest dose activity change, negative = growth inhibition, actives largely listed as inhibitors | chicken DT40 Tdp1-/-;hTDP1 cells + 20 nM CPT, ATP luminescence, 48 h; note: potency is the fitted concentration of half-maximal effect; nearly all actives have a fitted effect of over 55% in size
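Cell growth measured by CellTiter-Glo luminescence after a minimum 48 h, 37 C compound exposure with 20 nM CPT in Tdp1-knockout DT40 cells stably expressing hTDP1, seeded 400/well; qHTS titration format.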
* hit, by the source's call; [ ] = remark or other dose. Unless noted, calls come from the whole dose curve; as a rule, active = well fitted curve in the direction sought with a large enough effect; inconclusive = small, poorly fitted or top-dose-only effect, or another doubt; inactive = no such curve, though single readings can be large; an effect the other way counts as inactive or inconclusive. Unless noted, % is set by controls: 0 for no effect and ±100 for the full control effect.

Screening Cc1ccc(N2CCN(C(CCc3ccccc3)C(=O)Nc3c(C)cccc3C)CC2)cc1 (stereo not drawn) returned DT40 TDP1 no CPT 15µM*, HT1080 IDH1KD tx -9%, HT1080NT lethal 0%, IL-1B inflam inh -14 and DT40 TDP1 CPT inconclusive.
`Cc1nc2ncccn2c1-c1csc(Nc2ccc(S(N)(=O)=O)cc2)n1` gave DT40 TDP1 no CPT 5%, HT1080 IDH1KD tx 10%, HT1080NT lethal 5%, IL-1B inflam inh -2 and DT40 TDP1 CPT 37%.
COc1cc(OC)c(NC(=O)Cn2c(SCc3ccccc3F)nc3cccnc32)cc1Cl was read as DT40 TDP1 no CPT -4% and DT40 TDP1 CPT -1%.
`COc1ccccc1C(=O)N1CCN(Cc2cccnc2)CC1` gave DT40 TDP1 no CPT -7%, HT1080 IDH1KD tx 21%, HT1080NT lethal 11%, IL-1B inflam inh 5 and DT40 TDP1 CPT 1%.
For CCCOc1ccccc1Nc1nnc(C)c(=O)[nH]1 the results were DT40 TDP1 no CPT -5%, HT1080 IDH1KD tx 6%, HT1080NT lethal 15%, IL-1B inflam inh 24 and DT40 TDP1 CPT -18%.
Screening Cc1cccc(NC(=O)C2CCCN2C(=O)OCc2ccccc2)c1 (stereo not drawn) returned DT40 TDP1 no CPT 0.058µM*, HT1080 IDH1KD tx -3%, HT1080NT lethal -20%, IL-1B inflam inh -6 and DT40 TDP1 CPT -34%.
CC1=C(C(=O)Nc2ccccc2C)C(c2cccs2)n2nc(SCc3cc(C)ccc3C)nc2N1 (stereo not drawn) was read as DT40 TDP1 no CPT 5.8µM* and DT40 TDP1 CPT inconclusive.
Screening NC(c1csc(NC(=O)Nc2cccc(Cl)c2)n1)C1CCCCC1 (stereo not drawn) returned DT40 TDP1 no CPT inconclusive, HT1080 IDH1KD tx 18µM*, HT1080NT lethal 18µM*, IL-1B inflam inh -96* and DT40 TDP1 CPT 18µM*.
For COc1ccc(-n2cc(-c3ccccc3)c3c(NC4CCCC4)ncnc32)cc1 the results were DT40 TDP1 no CPT 18µM* and DT40 TDP1 CPT 23µM*.
`CSCCC(=O)NC1CCCN(CCc2ccccc2)C1` (stereo not drawn) gave DT40 TDP1 no CPT -1%, HT1080 IDH1KD tx 2%, HT1080NT lethal -1%, IL-1B inflam inh 6 and DT40 TDP1 CPT -4%.
`O=C(C1CCN(c2nnc(N3CCCC3=O)s2)CC1)N1CCN(c2cccc(C(F)(F)F)c2)CC1` gave DT40 TDP1 no CPT 1.8µM*, HT1080 IDH1KD tx -11%, HT1080NT lethal -11%, IL-1B inflam inh 36 and DT40 TDP1 CPT 8.2µM*.
For Cc1cc(-n2ccnc(NCCc3ccc(S(N)(=O)=O)cc3)c2=O)ccc1Br the results were DT40 TDP1 no CPT 26µM* and DT40 TDP1 CPT inconclusive.
Screening CCOc1ccccc1Nc1ccnc2cc(Cl)ccc12 returned DT40 TDP1 no CPT 23µM*, HT1080 IDH1KD tx -13%, HT1080NT lethal -8%, IL-1B inflam inh -88* and DT40 TDP1 CPT inconclusive.
C#CCN(C[C@@H]1[C@@H](OC(=O)NC2CC2)[C@@H](OC(=O)NC2CC2)Cn2c(=O)n(CCCCCC)c(=O)n21)S(=O)(=O)c1ccc(C)cc1 was read as DT40 TDP1 no CPT 18µM*, HT1080 IDH1KD tx -14%, HT1080NT lethal -19%, IL-1B inflam inh -1 and DT40 TDP1 CPT inconclusive.
Screening CCNC(=O)c1c(O)c2c([nH]c1=O)CCCC2 returned DT40 TDP1 no CPT 0%, HT1080 IDH1KD tx 10%, HT1080NT lethal 9%, IL-1B inflam inh inconclusive and DT40 TDP1 CPT -11%.
`CC(C)c1ccc(NC(=O)COc2ccc(C3SCCS3)cc2)cc1` gave DT40 TDP1 no CPT 23µM*, HT1080 IDH1KD tx -6%, HT1080NT lethal 0%, IL-1B inflam inh 13 and DT40 TDP1 CPT inconclusive.
For O=C(Nc1ccc(OCc2ccccc2)cc1)c1cccnc1 the results were DT40 TDP1 no CPT -1%, HT1080 IDH1KD tx 7%, HT1080NT lethal -13%, IL-1B inflam inh 26 and DT40 TDP1 CPT -5%.
For COC(=O)c1c(-c2cccs2)csc1NC(=O)c1ccc(Cl)cc1 the results were DT40 TDP1 no CPT -62% and DT40 TDP1 CPT 16µM*.
For O=[N+]([O-])c1ccc2c(c1)C(=NO)c1cc(F)ccc1-2 the results were DT40 TDP1 no CPT 12µM*, HT1080 IDH1KD tx 4%, HT1080NT lethal 7%, IL-1B inflam inh inconclusive and DT40 TDP1 CPT 16µM*.
`CCc1ccc(CN(Cc2cn[nH]c2-c2ccc(OC)cc2)C(=O)Nc2ccc(Br)cc2)cc1` gave DT40 TDP1 no CPT 18µM* and DT40 TDP1 CPT 23µM*.
Screening Cn1c(SCC(=O)Nc2ccc(NC(=O)c3cccs3)cc2)nnc1-c1ccncc1 returned DT40 TDP1 no CPT -8%, HT1080 IDH1KD tx -19%, HT1080NT lethal -17%, IL-1B inflam inh -19 and DT40 TDP1 CPT -2%.
For CCOC(=O)C1=C(N)Oc2ccc(Br)cc2[C@@H]1[C@@H](C#N)C(=O)OCC the results were DT40 TDP1 no CPT 0% and DT40 TDP1 CPT 4%.
Screening COc1ccc(/C=N/NC(=O)c2ccc(COCC(F)(F)C(F)F)cc2)cc1 returned DT40 TDP1 no CPT -2%, HT1080 IDH1KD tx -8%, HT1080NT lethal 4%, IL-1B inflam inh -12 and DT40 TDP1 CPT 6%.
`O=C(CC1N=C2c3ccccc3N=C(SCC(=O)Nc3ccc(F)cc3)N2C1=O)NCc1ccc2c(c1)OCO2` (stereo not drawn) gave DT40 TDP1 no CPT -20% and DT40 TDP1 CPT inconclusive.
`Cc1c(CCOC(=O)c2cccc([N+](=O)[O-])c2)sc[n+]1CC(=O)c1ccccc1` gave DT40 TDP1 no CPT inconclusive, HT1080 IDH1KD tx -2%, HT1080NT lethal -3%, IL-1B inflam inh -3 and DT40 TDP1 CPT 8.2µM*.
For CCOC(=O)[C@]12CCCC=C1N(CCC1=CCCCC1)C(=O)[C@H](CC(=O)NCCc1ccccc1OC)C2 the results were DT40 TDP1 no CPT 13µM*, HT1080 IDH1KD tx inconclusive, HT1080NT lethal -18%, IL-1B inflam inh -24 and DT40 TDP1 CPT 13µM*.
`Cc1ccc(Nc2nc(N)nc(CCl)n2)c(C)c1` gave DT40 TDP1 no CPT 10µM*, HT1080 IDH1KD tx inconclusive, HT1080NT lethal 5.8µM*, IL-1B inflam inh -89* and DT40 TDP1 CPT 6.5µM*.
`C=CCSc1nnnn1-c1ccc(OC)cc1` gave DT40 TDP1 no CPT -18%, HT1080 IDH1KD tx -23%, HT1080NT lethal 2%, IL-1B inflam inh -5 and DT40 TDP1 CPT -12%.
